Only some compounds are listed: those with a hit (about 7.9% of all), similar ones and a draw of the others.
HT1080 IDH1KD tx: kills HT-1080 cells with IDH1 knockdown; HT-1080 IDH1 knockdown viability, ATP luminescence, 48 h; Potency, µM (doses to about 46.1 µM), usual class: cytotoxic; 360,000 tested, 2% active; AID 686971
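CellTiter-Glo luminescence after 48 h compound exposure at 37 degrees C of IDH1-knockdown HT-1080 cells in 5% FBS RPMI. %Activity scaled between DMSO wells and cell-free media wells, with curves fitted and assigned curve classes.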
SW480 rereplic: DNA re-replication induction in SW480 cells. SW480 DNA re-replication, Hoechst DNA content imaging, 48 h. Potency, µM (top dose mostly 46.1 µM), usual class: activators. 340,000 tested, 1.8% active. AID 624297; also: nearly all actives have a fitted effect of over 55% in size
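DNA re-replication was detected as more nuclei of elevated Hoechst intensity after 48 hr exposure to compound (23 nL pinned per well of 250 cells).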
KB-V1 cytotox: kills drug-selected multidrug resistant KB-V1 cells | AID 1347076 | KB-V1 MDR cells viability, CellTiter-Glo, 72 h | 400,000 tested, 3.4% active | Potency, µM (top dose mostly 46.1 µM), hits mostly cytotoxic; also: nearly all actives have a fitted effect of over 60% in size
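In this primary screen, KB-V1 cells overexpressing P-gp are incubated with library compounds (lowest to highest concentration) for 72 h at 37 degrees C before a luminescent ATP viability read.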
MCF10A rerep: induces DNA re-replication in MCF 10a normal breast cells; 350,000 tested, 2.9% active; MCF 10A DNA re-replication, Hoechst nuclear intensity, 48 h; Potency, µM (doses to about 46.1 µM), most hits filed as activators; also: nearly all actives have a fitted effect of over 50% in size
KB-3-1 tox: KB-3-1 parental cell cytotoxicity; KB-3-1 viability, CellTiter-Glo ATP luminescence, 72 h; Potency, µM (top dose mostly 46.1 µM), usual class: cytotoxic; 400,000 tested, 1.4% active; AID 1347075; also: nearly all actives have a fitted effect of over 60% in size
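Parental KB-3-1 viability, qHTS format: 72 h compound exposure, 37 °C; CellTiter-Glo; media-only wells and DMSO plates as controls; concentration-effect fits on corrected data.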
HT1080NT lethal: kills 2HG-producing HT-1080-NT fibrosarcoma cells. HT-1080-NT fibrosarcoma viability, CellTiter-Glo ATP luminescence, 48 h. Potency, µM (titrated, usually from 46.1 µM), most hits filed as cytotoxic. 360,000 tested, 1.6% active. AID 686970;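 also: NT is the 2HG producing partner of a matched IDH1 knockdown line; nearly all actives have a fitted effect of over 55% in size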
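Read-out is CellTiter-Glo luminescence after 10 minutes at room temperature, following 48 hours' compound treatment of HT-1080-NT cells (750 cells/well, RPMI, 5% FBS, 37 degrees C).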
Hits are given with their value; n = inactive; u = inconclusive; x = no result given; [ ] = another dose, or the depositor's remark. Calls follow the shape of the dose curve; as a rule, active = well fitted curve in the direction sought with a large enough effect; inconclusive = small, poorly fitted or top-dose-only effect, or another doubt; inactive = no such curve, though single readings can be large; an effect the other way counts as inactive or inconclusive.

SMILES	HT1080 IDH1KD tx	SW480 rereplic	KB-V1 cytotox	MCF10A rerep	KB-3-1 tox	HT1080NT lethal
COc1cc(C(=O)OCC(=O)NC(=O)NCc2ccccc2)ccc1OC(F)F	n	n	n	n	n	n
CCN(CC)C(=O)CC(c1cc(OC)c(OC)c(OC)c1)c1c(OC)cc(OC)c2c(-c3ccccc3)cc(=O)oc12 (configuration not stated)	n	n	n	n	u	n
CCN1CCN(S(=O)(=O)c2ccc(C(C)(C)C)cc2)CC1	n	23.1µM	n	u	n	n
Cc1ccc(-c2nnc3ccc(SCC(=O)OCc4ccccc4)nn23)cc1	x	x	n	x	u	x
O=C(Nc1ccc(NC(=O)c2ccc([N+](=O)[O-])o2)cc1Cl)c1ccco1	u	2.1µM	n	9.2µM	18µM	n
COc1cccc(-c2cc(C(=O)NCc3ccc(F)cc3)no2)c1	x	x	n	x	n	x
CN1C(=O)[C@@](O)(CC(=O)c2ccccc2)c2cc(Br)ccc21	n	x	n	x	u	n
COc1cccc(OCCn2cc(C=O)c3ccccc32)c1	n	n	n	n	n	n
CCC(CO)Nc1ncnc2c1cnn2-c1ccc(Cl)cc1 (configuration not stated)	n	n	n	n	n	n
COc1ccc(CN2C[C@@H](CO)O[C@@H](n3cnc4c(N5CCCC5)ncnc43)C2)cc1	n	x	n	x	n	n
O=C(Cc1cccs1)N/N=C\c1ccc([N+](=O)[O-])s1	n	n	n	u	n	u
O=C(NC1CCCCC1)C(c1cccs1)N(C(=O)Cc1c[nH]c2ccccc12)c1ccc(F)cc1 (configuration not stated)	n	n	n	n	n	n
C[C@@]12C(=O)Nc3ccc(F)cc3C(=O)N1[C@H]1c3cc(Cl)ccc3OC[C@@H]1[C@@H]2c1ccccc1	u	20.6µM	n	18.4µM	u	u
COc1cccc(Cn2cnc(-c3ccccc3OC)c2-c2ccco2)c1	n	x	u	x	u	n
COc1cc(C(=O)N2CCN(c3ccccc3)CC2)c2ccccc2n1	0.517µM	10.3µM	u	u	0.581µM	u
O=C(NCc1cccc(F)c1)c1cccc2c1C(=O)c1ccc(N3CCC(Cc4ccccc4)CC3)cc1S2(=O)=O	n	n	n	12µM	n	n
Cc1ccc(C)c(-c2cc(C(=O)NCc3cccs3)c3ccccc3n2)c1	n	u	12µM	u	n	n
CN1C(=O)C(O)(CC(=O)c2cccnc2)c2ccccc21 (configuration not stated)	n	n	n	u	n	n
Cc1c(C(=O)C(=O)N2CCCc3ccccc32)c2ccccc2n1C	u	u	u	u	u	8.2µM
CC1CCCCN1C(=O)CSc1nnc2c(n1)[nH]c1ccc(F)cc12 (configuration not stated)	n	n	n	n	n	n
COc1ccc(CC(=O)NC2CCCCCC2)c(OC)c1	n	n	n	n	n	n
CC(=O)OC1CC(c2cc(C(C)(C)C)c(O)c(C(C)(C)C)c2)=NO1 (configuration not stated)	u	14.6µM	u	u	n	u
C[C@@]12C(=O)Nc3ccc(F)cc3C(=O)N1[C@H]1c3ccccc3OC[C@@H]1[C@@H]2c1ccccc1	n	n	n	n	n	n
c1c[nH]c(C2CCN(c3ncc(-c4ccc5c(c4)OCCCO5)s3)CC2)n1	x	x	n	x	n	x
COc1ccc(/C=C/c2ccnc3ccccc23)cc1	x	x	n	x	n	x
SMILES	HT1080 IDH1KD tx	SW480 rereplic	KB-V1 cytotox	MCF10A rerep	KB-3-1 tox	HT1080NT lethal
CCCCn1c(SCC(=O)c2cc(OC)ccc2OC)nc2cc(S(N)(=O)=O)ccc21	n	n	n	n	n	n
C[C@@H]1CN([C@@H](C)CO)C(=O)CCCn2nncc2CO[C@@H]1CN(C)S(=O)(=O)c1ccc(Oc2ccccc2)cc1	n	x	n	x	n	n
O=C(Nc1ccc(OC(F)F)cc1)c1cc(S(=O)(=O)N2CCOCC2)ccc1N1CCCC1	n	n	9.2µM	n	n	n
CC(C)c1nc(N2CCN(C(=O)c3ccccc3)CC2)c(C#N)c2c1COC(C)(C)C2	n	n	u	u	u	n
COc1ccc(NC(=O)c2cccc(F)c2)cc1Cl	n	n	n	n	n	n
CCCCCc1c(-c2cccc(F)c2)ncn1CCc1ccccc1OC	u	x	8.2µM	x	u	u
CCOc1ccc(C(=O)OCC(=O)N(Cc2ccccc2)Cc2ccccc2)cc1OC	n	n	23.1µM	n	n	n
CC(=O)N1CC(C)Sc2ccc(S(=O)(=O)NC(C)c3ccccc3)cc21 (configuration not stated)	n	n	n	n	n	n
CC(=O)c1ccc(NC(=O)C[n+]2ccc(N(C)C)cc2)cc1	n	n	u	n	u	u
COc1ccc(CC(=O)Nc2ccccc2C(=O)N2CCOCC2)cc1OC	n	0.58µM	n	n	n	n
CC(C)(C)c1ccc(NC(=O)c2cc(C3CCCN(S(=O)(=O)c4cccc5cccnc45)C3)on2)cc1 (configuration not stated)	u	x	23.1µM	x	u	n
CCSc1nnc(-c2ccc(C)cc2)c2ccccc12	n	n	u	n	n	n
Cc1nccn1CC(O)Cn1c2ccccc2c2ccccc21 (configuration not stated)	n	n	n	20.6µM	n	u
CCOC(=O)N1CCN(C(=O)c2cc3sccc3n2C)CC1	n	n	13µM	n	n	n
N#Cc1c(-c2ccccc2)c(-c2ccccc2)n(Cc2ccco2)c1NC(=O)c1cccs1	n	n	5.6µM	n	n	n
CNc1nc(N2CCc3ccccc32)ncc1F	n	n	1.64µM	n	u	n
